# Measurements published in publication PMC7862700, “An all-to-all approach to the identification of sequence-specific readers for epigenetic DNA modifications on cytosine”.
# Experiments:
# Assay in all cases: DAPPL (digital affinity profiling via proximity ligation, sequencing); 10 mM Tris-HCl pH 7.5, 50 mM NaCl, 1 mM DTT, 4% glycerol, room temperature, 30 min; GST-TFs on glutathione beads, 16-mer random dsDNA library, 0.1% formaldehyde crosslink after washing; high values mean tight binding
# ETV5 = ETV5 (Homo sapiens, UniProt P41161 1-510); conditions: protein: recombinant; tags: N-terminal GST; dsDNA, one strand shown
# Chain of ETV5 (P41161 whole entry, the tested form may be a part): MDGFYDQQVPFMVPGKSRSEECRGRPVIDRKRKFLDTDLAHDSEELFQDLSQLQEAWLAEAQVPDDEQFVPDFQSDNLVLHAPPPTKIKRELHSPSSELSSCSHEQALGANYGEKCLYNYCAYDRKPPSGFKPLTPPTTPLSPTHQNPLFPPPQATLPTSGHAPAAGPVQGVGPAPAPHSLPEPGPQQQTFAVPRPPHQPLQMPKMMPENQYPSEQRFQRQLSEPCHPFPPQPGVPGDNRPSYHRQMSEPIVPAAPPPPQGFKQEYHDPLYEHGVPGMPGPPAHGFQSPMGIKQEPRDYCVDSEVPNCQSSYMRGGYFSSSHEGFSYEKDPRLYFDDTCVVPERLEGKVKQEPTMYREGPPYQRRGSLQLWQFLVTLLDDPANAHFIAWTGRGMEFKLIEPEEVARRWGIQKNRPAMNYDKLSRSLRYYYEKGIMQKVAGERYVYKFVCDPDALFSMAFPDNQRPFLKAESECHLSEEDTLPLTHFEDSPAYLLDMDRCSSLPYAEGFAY
# In short: (§1)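 Yeast served to express human transcription factors as GST fusions, which were then captured on glutathione beads and labelled with DNA barcodes. Pooled with a tag-only sample, they were incubated with 200 nmole of a 16-mer random double-stranded DNA library for 30 min at room temperature in Tris/NaCl/DTT/glycerol buffer, washed, crosslinked with 0.1% formaldehyde, ligated by proximity, amplified by PCR and sequenced. Dividing each hexamer's read frequency for a factor by its frequency for the tag-only sample gives the binding signal.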
# HSF1 = HSF1 (Homo sapiens, UniProt Q00613 1-529); conditions: protein: recombinant; tags: N-terminal GST; chain copies: 3; dsDNA, one strand shown
# Chain of HSF1 (Q00613 whole entry): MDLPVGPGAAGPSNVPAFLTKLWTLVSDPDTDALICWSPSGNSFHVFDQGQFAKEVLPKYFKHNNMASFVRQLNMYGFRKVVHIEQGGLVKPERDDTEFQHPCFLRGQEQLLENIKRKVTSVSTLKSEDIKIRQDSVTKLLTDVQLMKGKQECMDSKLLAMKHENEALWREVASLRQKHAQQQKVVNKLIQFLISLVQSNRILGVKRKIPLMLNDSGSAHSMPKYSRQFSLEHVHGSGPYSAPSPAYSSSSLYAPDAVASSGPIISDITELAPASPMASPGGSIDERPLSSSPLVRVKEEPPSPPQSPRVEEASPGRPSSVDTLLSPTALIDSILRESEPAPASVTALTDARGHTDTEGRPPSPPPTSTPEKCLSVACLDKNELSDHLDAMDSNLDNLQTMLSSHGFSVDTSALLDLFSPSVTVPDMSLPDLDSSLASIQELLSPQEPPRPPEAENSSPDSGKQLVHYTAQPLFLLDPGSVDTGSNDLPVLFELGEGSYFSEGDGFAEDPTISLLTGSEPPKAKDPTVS
# In short: as §1
# SPIC = target: T1, SPIC (Homo sapiens, UniProt Q8N5J4 1-248); conditions: protein: recombinant; tags: N-terminal GST; dsDNA, one strand shown
# T1 sequence: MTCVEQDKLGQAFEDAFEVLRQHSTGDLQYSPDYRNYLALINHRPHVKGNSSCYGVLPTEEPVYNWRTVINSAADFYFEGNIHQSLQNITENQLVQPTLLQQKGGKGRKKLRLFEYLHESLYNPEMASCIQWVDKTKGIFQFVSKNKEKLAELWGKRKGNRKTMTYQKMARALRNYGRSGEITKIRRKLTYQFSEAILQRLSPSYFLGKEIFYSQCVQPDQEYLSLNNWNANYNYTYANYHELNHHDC
# In short: as §1
# ELF4 = ELF4 (Homo sapiens, UniProt Q99607 1-663); conditions: protein: recombinant; tags: N-terminal GST; dsDNA, one strand shown
# Chain of ELF4 (Q99607 whole entry): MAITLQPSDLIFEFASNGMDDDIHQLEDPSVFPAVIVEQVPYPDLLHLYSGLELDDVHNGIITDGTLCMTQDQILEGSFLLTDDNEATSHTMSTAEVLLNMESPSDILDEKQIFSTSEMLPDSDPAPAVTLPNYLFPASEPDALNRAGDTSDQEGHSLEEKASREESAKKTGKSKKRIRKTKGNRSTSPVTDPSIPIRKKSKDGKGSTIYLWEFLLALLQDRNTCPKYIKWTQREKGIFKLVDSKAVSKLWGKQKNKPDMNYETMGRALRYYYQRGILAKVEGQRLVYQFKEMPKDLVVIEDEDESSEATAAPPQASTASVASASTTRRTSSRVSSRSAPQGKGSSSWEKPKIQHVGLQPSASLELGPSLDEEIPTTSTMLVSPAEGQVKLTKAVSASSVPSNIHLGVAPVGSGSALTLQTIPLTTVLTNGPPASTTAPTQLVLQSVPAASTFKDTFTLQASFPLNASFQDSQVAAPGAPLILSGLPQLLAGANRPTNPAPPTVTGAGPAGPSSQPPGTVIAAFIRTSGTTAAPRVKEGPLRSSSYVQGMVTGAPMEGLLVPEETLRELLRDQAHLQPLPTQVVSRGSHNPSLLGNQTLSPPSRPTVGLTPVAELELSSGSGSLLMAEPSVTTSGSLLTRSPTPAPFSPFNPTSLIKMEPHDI
# In short: as §1
# ELK4 = target: T2, ELK4 (Homo sapiens, UniProt P28324-2 1-405); conditions: protein: recombinant; tags: N-terminal GST; dsDNA, one strand shown
# T2 sequence: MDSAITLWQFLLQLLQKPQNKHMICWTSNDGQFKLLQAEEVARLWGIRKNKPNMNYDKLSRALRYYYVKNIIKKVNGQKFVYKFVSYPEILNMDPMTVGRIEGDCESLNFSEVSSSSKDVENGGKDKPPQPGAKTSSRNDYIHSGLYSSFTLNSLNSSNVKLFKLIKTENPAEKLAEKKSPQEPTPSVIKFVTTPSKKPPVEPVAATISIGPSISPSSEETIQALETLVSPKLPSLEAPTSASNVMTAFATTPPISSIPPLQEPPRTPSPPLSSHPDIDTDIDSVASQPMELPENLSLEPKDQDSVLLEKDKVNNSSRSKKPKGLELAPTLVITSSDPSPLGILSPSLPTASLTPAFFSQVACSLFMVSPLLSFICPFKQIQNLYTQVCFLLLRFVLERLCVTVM
# In short: as §1
# ETV2 = target: T3, ETV2 (Homo sapiens, UniProt O00321 1-342); conditions: protein: recombinant; tags: N-terminal GST; dsDNA, one strand shown
# T3 sequence: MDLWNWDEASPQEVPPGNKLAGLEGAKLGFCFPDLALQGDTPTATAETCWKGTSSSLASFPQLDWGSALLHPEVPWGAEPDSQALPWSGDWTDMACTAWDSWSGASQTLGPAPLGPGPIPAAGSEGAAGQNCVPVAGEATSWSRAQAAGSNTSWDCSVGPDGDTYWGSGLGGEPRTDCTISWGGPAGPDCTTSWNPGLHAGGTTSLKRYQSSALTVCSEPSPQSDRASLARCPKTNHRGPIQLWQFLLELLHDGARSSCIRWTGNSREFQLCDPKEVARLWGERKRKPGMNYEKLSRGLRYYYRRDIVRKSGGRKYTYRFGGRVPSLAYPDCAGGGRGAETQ
# In short: as §1
# ELF3 = target: T4, ELF3 (Homo sapiens, UniProt P78545 1-371); conditions: protein: recombinant; tags: N-terminal GST; dsDNA, one strand shown
# T4 sequence: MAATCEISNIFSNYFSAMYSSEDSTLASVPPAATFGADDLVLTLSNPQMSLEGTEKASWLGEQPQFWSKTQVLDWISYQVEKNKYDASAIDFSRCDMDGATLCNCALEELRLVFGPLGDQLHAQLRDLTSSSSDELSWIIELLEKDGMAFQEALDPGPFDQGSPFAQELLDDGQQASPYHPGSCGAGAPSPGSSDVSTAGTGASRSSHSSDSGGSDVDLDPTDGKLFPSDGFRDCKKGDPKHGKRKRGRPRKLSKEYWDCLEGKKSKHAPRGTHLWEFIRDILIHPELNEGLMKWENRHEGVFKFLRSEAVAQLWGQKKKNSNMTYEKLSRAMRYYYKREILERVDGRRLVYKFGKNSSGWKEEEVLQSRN
# In short: as §1
# ETV1 = ETV1 (Homo sapiens, UniProt P50549 1-477); conditions: protein: recombinant; tags: N-terminal GST; dsDNA, one strand shown
# Chain of ETV1 (P50549 whole entry): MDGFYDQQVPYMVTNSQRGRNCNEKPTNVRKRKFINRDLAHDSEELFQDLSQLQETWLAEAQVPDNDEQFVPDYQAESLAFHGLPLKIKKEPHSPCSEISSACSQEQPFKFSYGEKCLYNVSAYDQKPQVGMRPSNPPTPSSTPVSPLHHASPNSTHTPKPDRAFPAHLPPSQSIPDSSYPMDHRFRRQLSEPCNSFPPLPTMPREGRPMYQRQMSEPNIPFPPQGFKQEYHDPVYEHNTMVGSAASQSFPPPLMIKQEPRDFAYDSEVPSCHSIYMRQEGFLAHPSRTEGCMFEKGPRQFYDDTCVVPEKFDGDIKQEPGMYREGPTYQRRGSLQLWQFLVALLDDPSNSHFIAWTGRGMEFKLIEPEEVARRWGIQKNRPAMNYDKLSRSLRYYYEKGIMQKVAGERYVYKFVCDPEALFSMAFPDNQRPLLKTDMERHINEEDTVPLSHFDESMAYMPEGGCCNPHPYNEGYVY
# In short: as §1
# ERF = target: T5, ERF (Homo sapiens, UniProt P50548 1-548); conditions: protein: recombinant; tags: N-terminal GST; dsDNA, one strand shown
# T5 sequence: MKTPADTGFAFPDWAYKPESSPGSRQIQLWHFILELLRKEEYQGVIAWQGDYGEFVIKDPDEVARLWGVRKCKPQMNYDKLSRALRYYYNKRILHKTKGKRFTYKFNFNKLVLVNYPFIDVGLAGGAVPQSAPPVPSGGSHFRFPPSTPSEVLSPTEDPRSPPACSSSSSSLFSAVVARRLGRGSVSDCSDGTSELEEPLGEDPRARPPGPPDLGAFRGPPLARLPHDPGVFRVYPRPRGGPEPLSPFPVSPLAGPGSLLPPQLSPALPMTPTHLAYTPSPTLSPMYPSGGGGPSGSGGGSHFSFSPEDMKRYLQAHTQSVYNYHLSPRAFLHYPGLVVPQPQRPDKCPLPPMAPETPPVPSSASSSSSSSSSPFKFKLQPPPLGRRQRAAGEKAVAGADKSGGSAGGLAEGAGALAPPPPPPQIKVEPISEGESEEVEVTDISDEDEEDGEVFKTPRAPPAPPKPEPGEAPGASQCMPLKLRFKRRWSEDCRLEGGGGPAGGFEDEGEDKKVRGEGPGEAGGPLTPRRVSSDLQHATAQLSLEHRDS
# In short: as §1
# ETV3L = target: T6, ETV3L (Homo sapiens, UniProt Q6ZN32 1-361); conditions: protein: recombinant; tags: N-terminal GST; dsDNA, one strand shown
# T6 sequence: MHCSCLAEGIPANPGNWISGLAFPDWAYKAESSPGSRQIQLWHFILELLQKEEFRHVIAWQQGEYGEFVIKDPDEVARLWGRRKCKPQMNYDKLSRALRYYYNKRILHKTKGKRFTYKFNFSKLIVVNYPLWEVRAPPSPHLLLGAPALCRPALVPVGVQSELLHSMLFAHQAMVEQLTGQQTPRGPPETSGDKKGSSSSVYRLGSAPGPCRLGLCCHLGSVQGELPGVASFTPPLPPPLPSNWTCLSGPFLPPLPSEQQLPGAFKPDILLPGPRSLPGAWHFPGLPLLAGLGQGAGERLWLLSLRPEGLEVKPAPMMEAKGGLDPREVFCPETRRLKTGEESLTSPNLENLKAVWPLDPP
# In short: as §1
# ETS2 = target: T7, ETS2 (Homo sapiens, UniProt P15036 1-469); conditions: protein: recombinant; tags: N-terminal GST; dsDNA, one strand shown
# T7 sequence: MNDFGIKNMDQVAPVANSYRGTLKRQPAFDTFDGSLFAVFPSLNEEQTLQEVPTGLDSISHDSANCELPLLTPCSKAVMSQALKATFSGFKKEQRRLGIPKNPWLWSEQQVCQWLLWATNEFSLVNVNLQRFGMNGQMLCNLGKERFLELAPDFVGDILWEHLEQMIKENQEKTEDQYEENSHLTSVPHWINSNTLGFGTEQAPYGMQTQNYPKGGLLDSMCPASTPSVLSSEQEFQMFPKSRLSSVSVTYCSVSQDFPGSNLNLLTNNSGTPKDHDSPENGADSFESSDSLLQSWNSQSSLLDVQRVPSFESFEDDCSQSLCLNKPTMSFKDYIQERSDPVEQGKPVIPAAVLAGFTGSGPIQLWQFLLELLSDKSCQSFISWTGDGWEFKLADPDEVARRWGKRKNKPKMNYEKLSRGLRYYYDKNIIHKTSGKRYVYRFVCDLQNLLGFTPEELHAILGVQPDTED
# In short: as §1
# SPDEF = target: T8, SPDEF (Homo sapiens, UniProt O95238 1-335); conditions: protein: recombinant; tags: N-terminal GST; dsDNA, one strand shown
# T8 sequence: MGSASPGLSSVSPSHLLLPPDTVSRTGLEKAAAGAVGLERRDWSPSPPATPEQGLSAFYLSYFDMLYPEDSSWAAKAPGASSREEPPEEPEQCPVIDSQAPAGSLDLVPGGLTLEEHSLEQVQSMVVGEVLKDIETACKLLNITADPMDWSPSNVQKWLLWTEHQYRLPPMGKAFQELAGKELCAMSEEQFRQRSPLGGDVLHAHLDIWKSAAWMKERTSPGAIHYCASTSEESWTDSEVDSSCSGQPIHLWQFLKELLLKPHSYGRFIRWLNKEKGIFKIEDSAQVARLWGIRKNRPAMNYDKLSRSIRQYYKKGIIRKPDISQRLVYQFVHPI
# In short: as §1
# ETV7 = target: T9, ETV7 (Homo sapiens, UniProt Q9Y603 1-341); conditions: protein: recombinant; tags: N-terminal GST; dsDNA, one strand shown
# T9 sequence: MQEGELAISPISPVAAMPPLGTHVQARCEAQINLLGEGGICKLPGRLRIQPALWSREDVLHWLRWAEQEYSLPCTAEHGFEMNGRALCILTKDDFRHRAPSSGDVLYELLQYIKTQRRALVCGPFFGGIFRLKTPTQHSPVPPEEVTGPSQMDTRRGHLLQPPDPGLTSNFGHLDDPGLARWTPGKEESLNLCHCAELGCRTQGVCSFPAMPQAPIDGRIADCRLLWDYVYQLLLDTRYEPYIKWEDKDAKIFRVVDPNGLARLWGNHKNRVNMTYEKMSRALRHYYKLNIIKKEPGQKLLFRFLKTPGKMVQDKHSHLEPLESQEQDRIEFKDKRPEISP
# In short: as §1
# ETV3 = target: T10, ETV3 (Homo sapiens, UniProt P41162-2 1-143); conditions: protein: recombinant; tags: N-terminal GST; dsDNA, one strand shown
# T10 sequence: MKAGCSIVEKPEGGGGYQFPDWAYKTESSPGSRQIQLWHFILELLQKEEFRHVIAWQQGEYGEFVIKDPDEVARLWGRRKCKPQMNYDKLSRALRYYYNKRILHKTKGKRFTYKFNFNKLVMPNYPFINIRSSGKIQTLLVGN
# In short: as §1
# FEV = target: T11, FEV (Homo sapiens, UniProt Q99581 1-238); conditions: protein: recombinant; tags: N-terminal GST; dsDNA, one strand shown
# T11 sequence: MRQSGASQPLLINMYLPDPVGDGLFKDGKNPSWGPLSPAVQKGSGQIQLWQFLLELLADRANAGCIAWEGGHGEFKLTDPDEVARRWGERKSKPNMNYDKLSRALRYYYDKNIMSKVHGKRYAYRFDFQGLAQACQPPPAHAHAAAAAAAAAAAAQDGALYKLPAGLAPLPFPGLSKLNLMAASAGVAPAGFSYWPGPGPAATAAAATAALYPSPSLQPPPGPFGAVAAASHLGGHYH
# In short: as §1
# ELF5 = target: T12, ELF5 (Homo sapiens, UniProt Q9UKW6-2 1-255); conditions: protein: recombinant; tags: N-terminal GST; dsDNA, one strand shown
# T12 sequence: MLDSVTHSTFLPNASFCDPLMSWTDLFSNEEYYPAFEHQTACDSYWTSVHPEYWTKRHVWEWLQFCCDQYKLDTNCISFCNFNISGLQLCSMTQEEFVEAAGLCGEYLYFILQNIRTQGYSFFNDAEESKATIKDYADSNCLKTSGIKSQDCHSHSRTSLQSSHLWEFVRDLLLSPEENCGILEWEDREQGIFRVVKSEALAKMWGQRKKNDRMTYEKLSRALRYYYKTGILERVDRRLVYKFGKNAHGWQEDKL
# In short: as §1
Sequence,binding signal (ETV5),binding signal (HSF1),binding signal (SPIC),binding signal (ELF4),binding signal (ELK4),binding signal (ETV2),binding signal (ELF3),binding signal (ETV1),binding signal (ERF),binding signal (ETV3L),binding signal (ETS2),binding signal (SPDEF),binding signal (ETV7),binding signal (ETV3),binding signal (FEV),binding signal (ELF5)
TGCGTT,"1.07 fold enrichment (6-mer frequency, TF over GST control)","1 fold enrichment (6-mer frequency, TF over GST control)","1.13 fold enrichment (6-mer frequency, TF over GST control)","1.05 fold enrichment (6-mer frequency, TF over GST control)","1.19 fold enrichment (6-mer frequency, TF over GST control)","1.16 fold enrichment (6-mer frequency, TF over GST control)","1.25 fold enrichment (6-mer frequency, TF over GST control)","1.02 fold enrichment (6-mer frequency, TF over GST control)","1.2 fold enrichment (6-mer frequency, TF over GST control)","1.11 fold enrichment (6-mer frequency, TF over GST control)","1.09 fold enrichment (6-mer frequency, TF over GST control)","1.08 fold enrichment (6-mer frequency, TF over GST control)","1.24 fold enrichment (6-mer frequency, TF over GST control)","1.06 fold enrichment (6-mer frequency, TF over GST control)",–,–
TGAAAA,"1.02 fold enrichment (6-mer frequency, TF over GST control)","1.14 fold enrichment (6-mer frequency, TF over GST control)","1.11 fold enrichment (6-mer frequency, TF over GST control)","1.11 fold enrichment (6-mer frequency, TF over GST control)","1.08 fold enrichment (6-mer frequency, TF over GST control)","1.08 fold enrichment (6-mer frequency, TF over GST control)","1.08 fold enrichment (6-mer frequency, TF over GST control)","1.01 fold enrichment (6-mer frequency, TF over GST control)","1.04 fold enrichment (6-mer frequency, TF over GST control)","1.07 fold enrichment (6-mer frequency, TF over GST control)","1.11 fold enrichment (6-mer frequency, TF over GST control)","1.01 fold enrichment (6-mer frequency, TF over GST control)","1.07 fold enrichment (6-mer frequency, TF over GST control)",–,"1.06 fold enrichment (6-mer frequency, TF over GST control)","1.06 fold enrichment (6-mer frequency, TF over GST control)"
